Screens: PubChem BioAssay, National Center for Advancing Translational Sciences (NCATS)
KB-3-1 tox: qHTS assay for MDR1-selective chemotherapeutics: Primary screen using the parental adenocarcinoma cell KB-3-1. KB-3-1 viability, CellTiter-Glo ATP luminescence, 72 h. Potency, µM (top dose mostly 46.1 µM), usual class: cytotoxic. 400,000 compounds, 1.4% hits; note: nearly all actives have a fitted effect of over 60% in size
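Luminescent ATP read-out (CellTiter-Glo) measures survival of drug-naive KB-3-1 cells after 72 h compound exposure at 37 °C. Titration series was screened from lowest to highest concentration, with DMSO vehicle plates as background controls.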
HT1080 IDH1KD tx: qHTS for induction of synthetic lethality in tumor cells producing 2HG: qHTS for the HT-1080-IDH1KD cell line. HT-1080 IDH1 knockdown viability, ATP luminescence, 48 h. Potency, µM (highest dose often 46.1 µM), inactives show at the highest dose activity, negative = toxicity, hits mostly cytotoxic. 360,000 compounds, 2% hits. AID 686971, 2013;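 note: 0% = DMSO wells and -100% = cell-free medium wells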
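Viability of IDH1-knockdown HT-1080 fibrosarcoma cells was assessed by CellTiter-Glo after 48 h at 37 °C with titrated compound; concentration-effect curves were classified by fit quality and response size.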
KB-V1 cytotox: qHTS assay for MDR1-selective chemotherapeutics: Primary screen using the drug-selected MDR subline cells KB-V1; KB-V1 MDR cells viability, CellTiter-Glo, 72 h; Potency, µM (titrated, usually from 46.1 µM), actives largely listed as cytotoxic; 400,000 compounds, 3.4% hits; note: nearly all actives have a fitted effect of over 60% in size
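KB-V1 cells (P-gp-expressing MDR subline of KB-3-1) in phenol-red-free DMEM with 10% FBS were exposed to library compounds over a concentration series for 72 h at 37 degrees C. Viability read by CellTiter-Glo luminescence; concentration-effect curves fitted after normalization.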
DT40 TDP1 no CPT: qHTS for Inhibitors of human tyrosyl-DNA phosphodiesterase 1 (TDP1): qHTS in cells in absence of CPT; DT40 Tdp1-/- hTDP1 cells, no CPT, ATP luminescence, 48 h; Potency, µM (series often up to 46.2 µM), for the others: at the top dose activity change, negative = growth inhibition, usual class: inhibitors; 420,000 compounds, 15% hits; AID 686978, 2013; note: nearly all actives have a fitted effect of over 55% in size
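Camptothecin absent (DMSO only). Human TDP1-complemented DT40 knockout cells, 400 cells/well, 37 °C for minimum 48 hr; ATP measured via CellTiter-Glo, 30 min dark incubation, luminescence.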
DT40 TDP1 CPT: qHTS for Inhibitors of human tyrosyl-DNA phosphodiesterase 1 (TDP1): qHTS in cells in presence of CPT | chicken DT40 Tdp1-/-;hTDP1 cells + 20 nM CPT, ATP luminescence, 48 h | Potency, µM (titrated, usually from 46.2 µM), without a hit: at the highest dose activity change, negative = growth inhibition, hits mostly inhibitors | 420,000 compounds, 12% hits | AID 686979, 2013; note: nearly all actives have a fitted effect of over 55% in size
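Chicken DT40 Tdp1-/- cells stably complemented with human TDP1 were seeded at 400 cells/well in medium containing 20 nM camptothecin, exposed to pin-transferred compounds, and grown at 37 °C for at least 48 hr. Viability was read as ATP luminescence.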
HT1080-NT tox: qHTS for induction of synthetic lethality in tumor cells producing 2HG: qHTS for the HT-1080-NT fibrosarcoma cell line | HT-1080-NT fibrosarcoma viability, CellTiter-Glo ATP luminescence, 48 h | 360,000 compounds, 1.6% hits | Potency, µM (top dose mostly 46.1 µM), without a hit: at the highest dose activity, negative = less viability, most hits filed as cytotoxic;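 note: NT is the 2HG producing partner of a matched IDH1 knockdown line; 0% = DMSO-treated cells and -100% = media-only wells without cells; nearly all actives have a fitted effect of over 55% in size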
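Viability of the 2HG-overproducing fibrosarcoma line after 48 hours of compound exposure at 37 degrees C was determined by luminescence with CellTiter-Glo, and concentration-effect curves were then fitted and categorized.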
* marks the source's active call; other numbers are inactive results; [ ] = dose if it differs, or a comment. Shown are actives, neighbours in structure and some others; about 19% of the full set was active somewhere. Calls come from the whole dose curve; as a rule, active = well fitted curve in the direction sought with a large enough effect; inconclusive = small, poorly fitted or top-dose-only effect, or another doubt; inactive = no such curve, though single readings can be large; an effect the other way counts as inactive or inconclusive. Unless noted, % is set by controls: 0 for no effect and ±100 for the full control effect; potency is the fitted concentration of half-maximal effect.

`O=C(/C=C/c1ccccc1Cl)NCCc1ccccc1` gave KB-3-1 tox inactive, HT1080 IDH1KD tx -1%, KB-V1 cytotox 16µM*, DT40 TDP1 no CPT -23%, DT40 TDP1 CPT -6% and HT1080-NT tox 13%.
CCCCNC(=O)CCC(=O)Nc1ccc2nc(N3CCN(C)CC3)cc(C)c2c1 was read as KB-3-1 tox inactive, HT1080 IDH1KD tx 0%, KB-V1 cytotox inactive, DT40 TDP1 no CPT -2%, DT40 TDP1 CPT -2% and HT1080-NT tox -3%.
For CCOc1cc(Br)ccc1S(=O)(=O)N1CC(C)OC(C)C1 (stereo not drawn) the results were KB-3-1 tox inactive, HT1080 IDH1KD tx -22%, KB-V1 cytotox inactive, DT40 TDP1 no CPT inconclusive, DT40 TDP1 CPT 26µM* and HT1080-NT tox inconclusive.
Cc1cccc(CSc2cn(CC(=O)N3CCCCC3)c3ccccc23)c1 was read as DT40 TDP1 no CPT 21µM* and DT40 TDP1 CPT inconclusive.
Screening COc1ccc(NC(=S)Nc2ccc3nc(C)c(C)nc3c2)cc1 returned KB-3-1 tox inactive, HT1080 IDH1KD tx 1%, KB-V1 cytotox inactive, DT40 TDP1 no CPT -25%, DT40 TDP1 CPT -16% and HT1080-NT tox 11%.
`CCc1cc(=O)oc2cc(OCc3ccc(C(=O)O)o3)ccc12` gave KB-3-1 tox inactive, HT1080 IDH1KD tx -2%, KB-V1 cytotox inactive, DT40 TDP1 no CPT -23%, DT40 TDP1 CPT 4% and HT1080-NT tox -3%.
Cc1ccc(-c2cc(C(=O)N/N=C/c3c(C)nn(C)c3C)c3ccccc3n2)cc1C was read as KB-3-1 tox inactive, HT1080 IDH1KD tx inconclusive, KB-V1 cytotox inconclusive, DT40 TDP1 no CPT 10µM*, DT40 TDP1 CPT 12µM* and HT1080-NT tox inconclusive.
For CCCNC(=O)C[C@@H]1CC[C@H]2NC[C@H](O)COC[C@@H]2O1 the results were KB-3-1 tox inactive, HT1080 IDH1KD tx 19%, KB-V1 cytotox inactive, DT40 TDP1 no CPT 4%, DT40 TDP1 CPT 13% and HT1080-NT tox 11%.
For CCCc1cc(=O)[nH]c(SCC(=O)c2cc(C)n(-c3c(C)n(C)n(-c4ccccc4)c3=O)c2C)n1 the results were KB-3-1 tox inactive, HT1080 IDH1KD tx 15%, KB-V1 cytotox inactive, DT40 TDP1 no CPT -5%, DT40 TDP1 CPT 11% and HT1080-NT tox 6%.
`COc1ccc(C2c3c(ncn(CCCO)c3=N)Oc3ccc4ccccc4c32)cc1OC` (stereo not drawn) gave KB-3-1 tox inconclusive, HT1080 IDH1KD tx 23µM*, KB-V1 cytotox inactive, DT40 TDP1 no CPT 18µM*, DT40 TDP1 CPT 15µM* and HT1080-NT tox inconclusive.
Cc1cccc(Cc2c(C)nc3nc(SCc4cccc(F)c4)nn3c2C)c1 was read as KB-3-1 tox inactive, KB-V1 cytotox inactive, DT40 TDP1 no CPT inconclusive and DT40 TDP1 CPT 21µM*.
COCC(=O)NCc1nc2cccnc2n1Cc1ccc(F)cc1 was read as DT40 TDP1 no CPT -1% and DT40 TDP1 CPT 14%.
Screening N#Cc1nc(Nc2cc(F)cc(F)c2)c2ncn(CCCN3CCCC3)c2n1 returned KB-3-1 tox inactive and KB-V1 cytotox inactive.
For Cc1ccc(C)c(N2CCN(C(=O)CCc3nc(-c4ccccc4F)no3)CC2)c1 the results were KB-3-1 tox inactive, HT1080 IDH1KD tx 6%, KB-V1 cytotox inactive, DT40 TDP1 no CPT inconclusive, DT40 TDP1 CPT inconclusive and HT1080-NT tox -2%.
`Cc1c(C(=O)OCc2ccccc2)[nH]c2c1C(=O)CC(c1ccc(C(C)(C)C)cc1)C2` (stereo not drawn) gave KB-3-1 tox inactive, KB-V1 cytotox inactive, DT40 TDP1 no CPT 18µM* and DT40 TDP1 CPT inconclusive.
For Cc1ccc2[nH]c3c(c2c1)CN(C(=O)CN1CCN(c2cccc(C)c2C)CC1)CC3 the results were KB-3-1 tox inconclusive, HT1080 IDH1KD tx 18µM*, KB-V1 cytotox 21µM*, DT40 TDP1 no CPT 21µM*, DT40 TDP1 CPT 23µM* and HT1080-NT tox inconclusive.
Screening CCOC(=O)C1CCCN(C(=O)c2sc3nc(C)nc(N(CC)CC)c3c2C)C1 (stereo not drawn) returned KB-3-1 tox inactive, HT1080 IDH1KD tx -7%, KB-V1 cytotox inactive, DT40 TDP1 no CPT inconclusive, DT40 TDP1 CPT 23µM* and HT1080-NT tox -1%[9.24 µM].
`CCOC(=O)[C@]12CCC=C1N(CCC1=CCCCC1)C(=O)[C@H](CC(=O)NCc1cccc(C(F)(F)F)c1)C2` gave KB-3-1 tox inactive, HT1080 IDH1KD tx -5%, KB-V1 cytotox inconclusive, DT40 TDP1 no CPT 21µM*, DT40 TDP1 CPT inconclusive and HT1080-NT tox -27%.
NC(=O)c1c(NC(=O)CSc2nnc(Cc3ccccc3)n2Cc2ccco2)sc2c1CCC2 was read as KB-3-1 tox inactive, HT1080 IDH1KD tx inconclusive, KB-V1 cytotox 15µM*, DT40 TDP1 no CPT -13%, DT40 TDP1 CPT inconclusive and HT1080-NT tox -5%.
CC(CNC(=O)c1cc(-c2ccccc2)n[nH]1)c1ccccc1 (stereo not drawn) was read as KB-3-1 tox inactive, KB-V1 cytotox inactive, DT40 TDP1 no CPT inconclusive and DT40 TDP1 CPT inconclusive.
For O=C(/C=C/c1ccco1)NC(=S)Nc1ccc(O)c(-c2nc3ccccc3s2)c1 the results were KB-3-1 tox 5.8µM*, HT1080 IDH1KD tx inconclusive, KB-V1 cytotox inconclusive, DT40 TDP1 no CPT 21µM*, DT40 TDP1 CPT 18µM* and HT1080-NT tox inconclusive.
`Cc1nnc(N2CCC(C(=O)NC3CCCCC3)CC2)c2nn(-c3ccc(Cl)cc3)c(C)c12` gave KB-3-1 tox inactive, KB-V1 cytotox inactive, DT40 TDP1 no CPT -6% and DT40 TDP1 CPT -8%.
Cc1ccc(-n2ncc3c(N4CCN(c5ccccc5)CC4)ncnc32)cc1C was read as KB-3-1 tox inactive, KB-V1 cytotox inactive, DT40 TDP1 no CPT 13µM* and DT40 TDP1 CPT inconclusive.
